PubChem BioAssay AID485364 (National Center for Advancing Translational Sciences (NCATS), 2010)
The campaign covered roughly 360,000 compounds. About 11,000 (3.1%) were called active. A call without a number means that no potency is given here. About 4% were inconclusive and are not listed. Calls come from the whole dose curve; as a rule, active = well fitted inhibition curve with a large enough effect; inconclusive = small, poorly fitted or top-dose-only effect; inactive = no such curve, though single readings can be large or run the other way. For the sample, actives were picked, then their nearest neighbours and some compounds at random.

molecular target: Schistosoma mansoni thioredoxin glutathione reductase (TGR) (UniProt Q962Y6); assay: qHTS Assay for the Inhibitors of Schistosoma Mansoni Peroxiredoxins; settings: purified TGR, DTNB reduction, TNB absorbance 405 nm; series mostly up to 114 µM; note: nearly all actives have a fitted effect of over 60% in size
Summary of the method: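 Kinetic colorimetric format: TGR-catalysed, NADPH-driven DTNB reduction monitored via TNB absorbance. Enzyme dispensed at 20 nM; compound exposure 15 min at room temperature before reaction start.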
Potency is the fitted concentration of half-maximal effect.

SMILES	Potency
O=C(N/N=C/C=C/c1ccco1)c1cccs1	3.55 µM (active)
CN(Cc1ccccc1)c1ncnc2onc(-c3ccc(F)cc3)c12	inactive
CCCc1nn2c(=O)cc(COC(=O)c3ccc(NC(=O)C(C)Oc4ccccc4)cc3)nc2s1 (configuration not stated)	inactive
COc1ccc2c(Sc3ccc(C)cc3)c(C(=O)NC(C)c3ccccc3)[nH]c2c1 (configuration not stated)	inactive
Cc1ccccc1C(=O)N(Cc1ccc(N(C)C)cc1)CC1CCCO1 (configuration not stated)	inactive
COc1ccc2oc(-c3cccc(NC(=O)CSc4ccc(Cl)cc4)c3)nc2c1	inactive
CCCC(=O)Nc1cc(C(=O)NCc2ccc(OC)cc2)ccc1S(=O)(=O)c1ccc(Cl)cc1	inactive
O=C(Cn1ncc2c3ccccc3n(Cc3ccccc3)c2c1=O)NC1CCCCCC1	inactive
C=CCOc1cccc(C2C(C(=O)c3ccc(C)o3)=C(O)C(=O)N2c2nnc(C)s2)c1 (configuration not stated)	28.2 µM (active)
COC(=O)C1=CN(Cc2ccc(OC)cc2)C=C(C(=O)OC)C1c1ccc(O)c(OC)c1	inactive
O=C(O)c1cc(Cl)c(Cl)cc1C(=O)Nc1cccc2ncccc12	inactive
O=C(CSCc1cccs1)N1CCCC1	inactive
COC(=O)c1ccc(COc2ccc(C#N)cc2)o1	inactive
CCc1nnc(SCc2nc(-c3cccc(C)c3)oc2C)c2cc3sc(C)cc3n12	inactive
COc1ccc(S(=O)(=O)N2CCC(C(=O)N3CCCC3)CC2)cc1C	inactive
COc1cccc(-n2cc(C(=O)NCc3cccc(Cl)c3)c3ccccc3c2=O)c1	inactive
CCOc1ccc(N(Cc2ccccc2)C(=O)c2nc(SCC)ncc2Cl)cc1	inactive
COC(=O)c1cccc(N(C(=O)c2ccco2)C(C(=O)NC2CCCC2)c2ccco2)c1 (configuration not stated)	44.7 µM (active)
CCOC(=O)C1CCCN(CC(=O)Nc2cc(C)c3c(=O)oc4ccccc4c3n2)C1 (configuration not stated)	inactive
COc1ccc(CC(=O)Nc2nc3n(n2)C(c2ccccc2)CC(=O)N3)cc1OC (configuration not stated)	inactive
O=C(c1ccc2c(c1)N(Cc1ccccc1)C(=O)c1ccccc1S2(=O)=O)N1CCC(Cc2ccccc2)CC1	inactive
CSc1ccc(NC(=O)Cn2nnnc2-c2ccccc2F)cc1	inactive
CCOc1ccc(CN(CCCl)CCCl)cc1C(=O)OC	14.1 µM (active)
O=C(CCN1C(=O)c2ccccc2C1=O)Nc1cccc(F)c1	inactive
O=C(NC(=S)Nc1ccccc1C(=O)O)c1ccc(-c2ccc(Br)cc2)o1	3.55 µM (active)
CCN(CC)c1ccc(C2C(C(N)=O)=C(C)Nc3nc(SCc4ccccc4)nn32)cc1 (configuration not stated)	inactive

SMILES	Potency
CN1c2ccc(C=O)c3c(C=O)ccc(c23)N(C)C1(C)C	35.5 µM (active)
CN1CCN(C2(CNC(=O)COc3ccc(C(C)(C)C)cc3)CCCCC2)CC1	inactive
COc1ccc(N2CCN(S(=O)(=O)c3ccc(-c4coc(C)n4)cc3)CC2)cc1	inactive
Cc1ccc2nc(SCC(=O)N3CC(C)OC(C)C3)nc(=O)n2c1 (configuration not stated)	inactive
Cc1ccc(-n2nc(CO)c(C(=O)NCCc3ccccc3)n2)cc1	inactive
CCOc1cc(C2c3c(-c4ccc(Br)cc4)n[nH]c3C(=O)N2c2ccc(Cl)cc2)ccc1O (configuration not stated)	inactive
Cc1cccc(Cn2c(CN3CCC(C(=O)NCc4ccccc4Cl)CC3)cc3ccccc32)c1	inactive
CCOc1ccc(N(CC)S(=O)(=O)N2CCCC(C(=O)NCc3ccc(SC)cc3)C2)cc1 (configuration not stated)	inactive
CCOC(=O)c1ccc(NC(=O)Cn2c(=O)cc(C)c3c(C)nn(-c4cccc(F)c4)c32)cc1	inactive
COc1ccc(-c2nnc(NC(=O)CS(=O)(=O)c3ccc(Cl)cc3)o2)c(OC)c1	inactive
Cn1nnnc1SCCCNCc1ccc(Cl)cc1	inactive
COc1cccc(-c2nnc3n(CCc4ccccc4)c(=O)c4ccccc4n23)c1O	inactive
CC(=O)c1ccc(NC(=O)CSc2c(C(C)C)cnc3c2c(=O)n(C)c(=O)n3C)cc1	inactive
C[C@@H](NC(=O)OC(C)(C)C)c1nnc(S(=O)(=O)Cc2ccccc2)o1	0.794 µM (active)
COc1cc(/C=N/Nc2ccc(C)cc2)cc(Br)c1O	10 µM (active)
CC(CN1CCOCC1)c1ccccc1 (configuration not stated)	inactive
O=C(Nc1ccc2c(c1)OCO2)c1cc(-c2cccc(Cl)c2)on1	inactive
Cc1cccc(NC(=O)C2CCCN2S(=O)(=O)c2cccc3nsnc23)c1C (configuration not stated)	inactive
O=C(c1cccc(S(=O)(=O)Nc2ccccc2Cl)c1)N1CCN(C(=O)c2ccco2)CC1	31.6 µM (active)
Cc1ccccc1CN1C[C@@H]2C[C@@H](c3cn(C)nc3-c3ccccc3)N3CCC[C@@]23C1=O	7.94 µM (active)
O=C(NC1CCCCC1)C1c2ccccc2C(=O)N1Cc1ccco1 (configuration not stated)	39.8 µM (active)
Cc1ccc2nc(COc3ccc(NC(=O)COc4ccccc4F)cc3)cc(=O)n2c1	inactive
Cc1cc(C)cc(NC(c2nnc(-c3cccc(F)c3)o2)c2ccc(F)cc2Cl)c1 (configuration not stated)	inactive
O=C(CCCCCn1c(=O)[nH]c2ccccc2c1=O)NCCc1c[nH]c2ccccc12	inactive
CCn1c(C)c(C)c2cc(C(=O)NCCc3cc(OC)ccc3OC)ccc21	inactive
O=C(CSc1nc2c(c(=O)[nH]1)CN(Cc1ccc(F)cc1)CC2)Nc1ccccc1Cl	inactive

SMILES	Potency
CC(=O)Nc1ccc(S(=O)(=O)NC2(C(F)(F)F)C(=O)NC(C)=C2C#N)cc1 (configuration not stated)	39.8 µM (active)
CC1=C(C(=O)Nc2ccccc2)C(c2ccc(C)cc2)n2nc(SCc3ccccc3C)nc2N1 (configuration not stated)	inactive
CCOC(=O)c1ccccc1NC(=O)CCc1c(C)nc2c(c1C)c(=O)n(C)c(=O)n2C	inactive
O=C(NCCc1ccccc1)C(=O)NCC(c1ccco1)S(=O)(=O)c1ccccc1 (configuration not stated)	inactive
Cc1ccc(-c2cc(C(=O)Oc3ccccc3Cl)no2)cc1C	inactive
COc1ccc(Cl)cc1N(C)C(=O)c1cc2c(=O)oc3ccc(C)cc3c2s1	inactive
Cc1cnc(CN(C)C(=O)CC2C(=O)NCCN2Cc2cccc(F)c2F)[nH]1 (configuration not stated)	inactive
O=C1C(=O)N(CC2COc3ccccc3O2)c2ccccc21 (configuration not stated)	inactive
O=C1c2cccc(OCC(=O)N3N=C(c4cccs4)CC3c3ccc(F)cc3)c2CCN1Cc1ccccc1 (configuration not stated)	inactive
O=c1cc2nc(-c3ccccc3)nc(SCCOc3ccc(Cl)cc3)n2[nH]1	inactive
O=C(Nc1ccc(Cl)cc1)C1c2cccc[n+]2CC(=O)N1Cc1ccc2c(c1)OCO2 (configuration not stated)	20 µM (active)
CCOC(=O)c1oc2ccc(S(=O)(=O)n3nc(-c4ccccc4OC)cc3N)cc2c1C	inactive
CN(C)S(=O)(=O)c1cccc(NC(=S)N/N=C/C(=O)c2ccccc2)c1	inactive
CCCNC(=O)C1CCN(c2nc3ccc(C)cc3[nH]2)CC1	inactive
Cc1cccc(Nc2cc(C)nc(-n3nc(C)cc3C)n2)c1	inactive
Cc1nnc(SCC(=O)N2CCOCC2)[nH]c1=O	inactive
CCOC(=O)C1CCCN(C(=O)Cn2ncc3c(C)n(Cc4ccc(F)cc4)c(C)c3c2=O)C1 (configuration not stated)	inactive
O=C(CSc1nccn1Cc1ccc(Cl)cc1)NCc1ccccc1	inactive
COc1ccccc1NC(=O)[C@H](COCc1ccccc1)NC(=O)OC(C)(C)C	inactive
CN(C)CC1Oc2ccccc2OC1(O)c1ccccc1 (configuration not stated)	0.355 µM (active)
CC(C)c1ccc(S(=O)(=O)N2CCN(C(C)C(=O)NC3CCCC3)CC2)cc1 (configuration not stated)	inactive
COC(=O)NNC1=CC(=O)CC(C)(C)C1	inactive
NC(=O)CC[C@@H]1NC(=O)[C@@H]2CCCN2C(=O)c2cc([N+](=O)[O-])cc(F)c2NCCC[C@@H](C(N)=O)NC1=O	44.7 µM (active)
CCOc1ccc(C2c3[nH]c4ccccc4c3CCN2Cc2cccn2-c2ncccn2)cc1 (configuration not stated)	inactive
O=[N+]([O-])c1c(NCCO)cc(Sc2nc3ccccc3s2)c2nonc12	0.1 µM (active)
COc1cccc(CNC(=O)C(NS(=O)(=O)c2ccc3nc(C)sc3c2)C(C)C)c1 (configuration not stated)	inactive

SMILES	Potency
O=[N+]([O-])c1cccc(S(=O)(=O)NCc2ccccn2)c1	inactive
COc1ccccc1NC(=O)c1cc(C2CC2)nc2c1c(C)nn2-c1ccc(C)cc1	inactive
O=C1C(=O)N(CCCO)C(c2ccccc2)/C1=C(\O)c1ccc(Br)cc1 (configuration not stated)	inactive
COc1ccccc1CNC(=O)Cn1nc(C)c2nn(-c3ccc(Cl)cc3)c(C)c2c1=O	inactive
O=C(COc1ccccc1)OCc1cc(=O)n2nc(-c3cccs3)sc2n1	inactive
Cc1cccc(OCCCC(=O)Nc2sc3c(c2C(N)=O)CCC(C)C3)c1 (configuration not stated)	inactive
O=C1CSC(=S)N1/N=C/c1ccc(O)c([N+](=O)[O-])c1	3.55 µM (active)
Cc1ccc2onc(CC(=O)N3CCN(c4ccc(Cl)cc4)CC3)c2c1	inactive
CCOC(=O)c1ccc(NC(=O)CS(=O)(=O)c2cn(CC)c3ccccc23)cc1	inactive
CSc1ccc(C2c3c(oc4ccccc4c3=O)C(=O)N2CCCN2CCOCC2)cc1 (configuration not stated)	inactive
CCN(c1ccc(Cl)cc1)S(=O)(=O)c1nnc(NC(=O)c2ccco2)s1	inactive
COc1ccc(NC(=O)N2CCCn3nc(C)cc32)cc1OC	inactive
CCOc1ccc(N2C(=O)CSC2=NC#N)cc1	inactive
CCOC(=O)c1c(NC(=O)CCl)sc(C(=O)N(CC)CC)c1C	35.5 µM (active)
O=C(Nc1ccc2oc(-c3ccc(O)c(Br)c3)nc2c1)c1cc2ccccc2o1	inactive
CO/N=C(\C(=O)N[C@@H]1C(=O)N2C(C(=O)O)=C(COC(C)=O)CS[C@H]12)c1csc(N)n1 (stereo in doubt)	inactive
Cc1ccc(-c2cc(N)n(Cc3cccc(Cl)c3)n2)cc1	inactive
Cc1cccc(-n2ncc(C(=O)N3CCc4ccccc4C3)c2C2CCN(C(=O)OC(C)(C)C)CC2)c1	inactive
COCCNC(=O)c1ccc2c(c1)N=C(C)c1cc(C)ccc1S2	inactive
Cc1cc(-c2ccc(/C=N/n3cnnc3)o2)c([N+](=O)[O-])cc1C	35.5 µM (active)
Cc1cccc(-n2c(O)c(/C=N/N3CCOCC3)c(=O)[nH]c2=S)c1	inactive
Cc1cccc(NC(=O)CSc2nc(-c3ccco3)cc(C(F)(F)F)n2)c1C	inactive
COc1ccc(NC(=O)CSc2ccc(-c3ccco3)nn2)c(OC)c1	20 µM (active)
O=C(NCC(c1ccc(Cl)cc1)N1CCOCC1)c1ccccc1F (configuration not stated)	inactive
